Measurements: PubChem BioAssay
Calls of active or inactive are those of the source.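 The calls were made as follows, unless noted: active = inhibition above 20% together with a positive visual image hit; inconclusive = visual image hit but inhibition not above 20%; inactive = no visual image hit.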

Legend:
[1] = inhibitors of TNFa-induced NFkB p65 translocation, primary screen, imaging, HUVEC, MLSMR starter and 10KST1 sets (AID 438); details: HUVEC TNFa-induced p65 nuclear translocation; cell count: measured here: nuclei count (cytotoxicity indicator), at 2.08 µM; inhibition: at 2 µM, stronger effect = higher value, 0% TNFa-plus-vehicle, 100% no-TNFa wells;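 also: compound added about 3h40 before a 20 min TNFalpha stimulation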;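 as to inhibition: signal is the nuclear over cytoplasmic p65 intensity ratio per well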
[2] = reduction of polyQ htt aggregates in cells – imaging, exon1htt(103Q)mCFP cells, high-content imaging, primary screen (AID 483;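 active = visual image review flags a hit and inhibition of aggregation exceeds 20%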;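 also: compound exposure lasted 3 days before fixation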;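 as to nuclei count: percent of the per-plate median nuclei count of sample wells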); details: exon1htt(103Q)mCFP cell line, aggregate imaging, at 2 µM; inhibition of aggregation: stronger effect = higher value; nuclei count: measured here: cell count, toxicity
[3] = endothelial E-selectin expression blockers – imaging, HUVEC, immunofluorescence, MLSMR starter and 10KST1 sets, primary screen (AID 487;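 active = visually confirmed hit in the image check and inhibition above 20%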;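 as to inhibition: signal is fraction of cell area covered by stained E-selectin grains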;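 as to nuclei count: 100% = median nuclei count of all wells on the same plate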); details: HUVEC TNFalpha-induced E-selectin immunofluorescence imaging, at 2 µM; inhibition: stronger effect = higher value; nuclei count: measured here: cell number, toxicity
[4] = target: Voltage-gated potassium channel subunit beta-2 (Rattus norvegicus) (UniProt P62483); experiment: inhibitors of rat Kvbeta2 reductase activity – biochemical, NADPH fluorescence, primary screen (AID 622;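 active = fluorescence slope higher than the sample average by over 3 SD, cut at about -0.22 in these data, passing the limit was not always enough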;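 also: slope of raw intensity against log time taken from 70 to 1610 s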); details: recombinant KvBeta, 4-cyanobenzaldehyde reduction, at 10 µM, stronger effect = higher value
Chain of Voltage-gated potassium channel subunit beta-2 (Rattus norvegicus) (P62483 whole entry, looked up): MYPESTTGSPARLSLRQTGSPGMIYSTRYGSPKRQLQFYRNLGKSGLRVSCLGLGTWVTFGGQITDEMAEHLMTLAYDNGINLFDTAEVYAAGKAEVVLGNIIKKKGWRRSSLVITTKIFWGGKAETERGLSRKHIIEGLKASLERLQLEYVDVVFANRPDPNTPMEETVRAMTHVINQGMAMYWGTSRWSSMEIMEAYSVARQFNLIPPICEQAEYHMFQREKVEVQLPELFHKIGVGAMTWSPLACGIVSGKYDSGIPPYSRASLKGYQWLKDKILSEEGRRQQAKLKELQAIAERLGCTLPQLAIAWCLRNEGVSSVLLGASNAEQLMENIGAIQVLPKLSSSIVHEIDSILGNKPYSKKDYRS

[5] = target: Voltage-gated potassium channel subunit beta-2 (Rattus norvegicus) (UniProt P62483); experiment: enhancers of rat Kvbeta2 NADPH turnover – biochemical, NADPH fluorescence, primary screen (AID 623;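 active = NADPH fluorescence slope more negative than the mean of all samples by about 3 SD, 99.7% confidence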;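 also: fluorescence intensity change per second fitted from 20 to 320 s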); details: Recombinant KvBeta, NADPH fluorescence decrease slope, 10 min; at 10 µM; stronger effect = lower value
[6] = target: Alpha-2C adrenergic receptor (Homo sapiens) (UniProt P18825); experiment: compounds altering alpha2C-coupled GIRK flux – cell-based, HEK293 alpha2C/GIRK1/2, thallium flux, primary screen (AID 624;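 active = fluorescence slope after compound addition differing from the mean of all screened samples at 99.7% confidence, in either direction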;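 also: slope of fluorescence ratio to pre-addition baseline per second over 15 to 24 s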); details: thallium flux BTC fluorescence, at 10 µM, actives lie on both sides
Chain of Alpha-2C adrenergic receptor (Homo sapiens) (P18825 whole entry, looked up): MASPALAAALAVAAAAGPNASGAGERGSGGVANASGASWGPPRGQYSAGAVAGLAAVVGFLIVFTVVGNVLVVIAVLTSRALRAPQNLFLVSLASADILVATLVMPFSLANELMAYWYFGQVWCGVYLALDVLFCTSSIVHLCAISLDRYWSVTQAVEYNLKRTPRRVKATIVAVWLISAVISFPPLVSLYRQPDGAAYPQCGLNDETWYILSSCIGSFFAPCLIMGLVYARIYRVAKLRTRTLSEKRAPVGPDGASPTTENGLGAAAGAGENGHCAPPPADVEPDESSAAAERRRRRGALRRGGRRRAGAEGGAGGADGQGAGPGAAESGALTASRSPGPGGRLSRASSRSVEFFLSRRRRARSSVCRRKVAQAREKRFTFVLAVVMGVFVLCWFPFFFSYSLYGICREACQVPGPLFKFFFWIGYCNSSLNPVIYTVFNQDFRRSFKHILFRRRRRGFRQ

[7] = blockers of RIG-like receptor reporter activation – cell-based, Sendai virus stimulus, luciferase, 10K MLSCN set, TLR/RLR signaling modifier project, primary screen (AID 602276;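 active = inhibition at or above 50% at 10 µM; inactive = inhibition below 50%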;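 also: firefly luciferase from ISG56 promoter only with Renilla not read in this screen; 0% = Sendai virus plus DMSO and 100% = medium plus DMSO without virus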); details: HEK293 RL24 IRF3 luciferase reporter, at 10 µM, stronger effect = higher value
[8] = TLR3 IRF3 reporter activation blockers – cell-based, poly I:C stimulus, luciferase, 10K MLSCN set, primary screen (AID 602277;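 active = inhibition of the reporter signal at or above 50%; inactive = inhibition below 50%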); details: HEK293-TLR3 RL24 IRF3 luciferase reporter, at 10 µM, stronger effect = higher value

Compound | cell count [1] | inhibition [1] | inhibition of aggregation [2] | nuclei count [2] | inhibition [3] | nuclei count [3] | fluorescence slope [4] | NADPH fluorescence slope [5] | slope [6] | inhibition [7] | inhibition [8]
CCN(Cc1ccccc1)C(c1ccncc1)c1nnnn1C(C)(C)C (stereo not drawn) | 618 | 11.6% (inactive) | -32% (inactive) | 122% | -42.3% (inactive) | 116% | -0.606 (inactive) | -3.2e-05 (inactive) | 0.0048 (inactive) | 17.8% (inactive) | 21.6% (inactive)
COc1ccc2[nH]c(=O)c(CNC3CCCCC3)cc2c1 | 673 | 6.3% (inactive) | 3.5% (inactive) | 112% | -17.6% (inactive) | 90.1% | -0.452 (inactive) | -3.4e-05 (inactive) | 0.00407 (inactive) | 6.87% (inactive) | 29% (inactive)
Cc1cccc(NC(=O)c2ccccc2O)c1C | 497 | 4.9% (inactive) | -10% (inactive) | 98.2% | -5.3% (inactive) | 122% | -0.482 (inactive) | -2.8e-05 (inactive) | 0.00603 (inactive) | -45.5% (inactive) | -93.4% (inactive)
COc1ccc(S(=O)(=O)N2CCSC2c2ccccc2)cc1 (stereo not drawn) | 449 | -3.1% (inactive) | -10.4% (inactive) | 106% | -84.6% (inactive) | 97.9% | -0.463 (inactive) | -3.5e-05 (inactive) | 0.00496 (inactive) | -1.99% (inactive) | 22.7% (inactive)
COc1ccc(C(CC(=O)O)NC(=O)c2ccccc2)cc1OC (stereo not drawn) | 317 | -1.6% (inactive) | -6.3% (inactive) | 116% | -9% (inactive) | 106% | -0.311 (inactive) | 1e-05 (inactive) | 0.00391 (inactive) | 9.8% (inactive) | 28.8% (inactive)
CCCCCC1CC(CC(C)C(=O)Nc2nncs2)C(=O)O1 (stereo not drawn) | 629 | -7.3% (inactive) | -20.6% (inactive) | 112% | -68% (inactive) | 85.5% | -0.369 (inactive) | 2.3e-05 (inactive) | 0.00624 (inactive) | 11.3% (inactive) | 20.7% (inactive)
c1ccc(CNc2c3c(nc4ncnn24)CCCC3)nc1 | 912 | 2.1% (inactive) | -30.3% (inactive) | 102% | -39.1% (inactive) | 111% | -0.542 (inactive) | -9.4e-06 (inactive) | 0.00501 (inactive) | 15.7% (inactive) | 13.9% (inactive)
N#CC(C(=O)c1ccco1)c1ccccn1 (stereo not drawn) | 699 | 2.8% (inactive) | -5.3% (inactive) | 108% | 43.2% (inactive) | 94.7% | -0.367 (inactive) | -2e-05 (inactive) | 0.00116 (inactive) | -8.81% (inactive) | -54% (inactive)
CC(C)N(C(=O)N1CCC(c2nc(-c3ccncc3)no2)CC1)C(C)C | 653 | -7.5% (inactive) | 8.3% (inactive) | 102% | -95.9% (inactive) | 106% | -0.354 (inactive) | -3.3e-05 (inactive) | 0.00413 (inactive) | 0.899% (inactive) | -5.83% (inactive)
O=C(NCCN1CCCCCC1)c1ccc(CS(=O)(=O)c2ccc(Br)cc2)o1 | 591 | -0.5% (inactive) | -28.3% (inactive) | 98.6% | -63.4% (inactive) | 103% | -0.445 (inactive) | 1.2e-05 (inactive) | 0.00438 (inactive) | -15.7% (inactive) | 16.4% (inactive)
CCN(CC)CCNC(=O)c1ccc(N2CCCCC2)c(NS(=O)(=O)c2ccc(C)cc2)c1 | 370 | 6.9% (inactive) | 1.6% (inactive) | 97.8% | -16% (inactive) | 122% | -0.557 (inactive) | -3.5e-05 (inactive) | 0.00347 (inactive) | 13.5% (inactive) | 13.1% (inactive)
CN(Cc1nc(-c2ccncc2)no1)S(=O)(=O)c1ccc(Cl)cc1 | 601 | -6.4% (inactive) | -0.9% (inactive) | 88.3% | 1% (inactive) | 94.8% | -0.543 (inactive) | 6.1e-06 (inactive) | 0.00478 (inactive) | -18.2% (inactive) | -26.6% (inactive)
O=C(CCSc1nc(-c2ccco2)cc(C(F)(F)F)n1)NCCc1ccccc1 | 491 | -8.3% (inactive) | -16.1% (inactive) | 106% | 23.2% (inactive) | 104% | -0.387 (inactive) | -3.6e-05 (inactive) | 0.00564 (inactive) | -7.29% (inactive) | -52.7% (inactive)
O=C(Nc1ccc(Br)cc1F)c1sccc1-n1cccc1 | 616 | -12.7% (inactive) | -18.9% (inactive) | 103% | -10.6% (inactive) | 110% | -0.397 (inactive) | -3.4e-05 (inactive) | 0.00385 (inactive) | -1.64% (inactive) | -17.5% (inactive)
Cc1csc(NC(=O)c2cccs2)n1 | 464 | 1% (inactive) | 30.4% (inactive) | 83.3% | -47.5% (inactive) | 99.5% | -0.506 (inactive) | -4.8e-05 (inactive) | 0.00677 (inactive) | -38.4% (inactive) | -103% (inactive)
COC(C)(C)c1cc(C(C)(C)C)nc(N)n1 | 433 | 12% (inactive) | 9.5% (inactive) | 103% | -28.8% (inactive) | 129% | -0.385 (inactive) | -7.8e-05 (inactive) | 0.00615 (inactive) | 6.59% (inactive) | 24.6% (inactive)
COC(=O)c1cc2oc(C)cc2n1CC(=O)N(C)c1ccccc1 | 370 | -0.4% (inactive) | -4.7% (inactive) | 108% | -67.6% (inactive) | 115% | -0.347 (inactive) | -4.4e-05 (inactive) | 0.00693 (inactive) | 9.76% (inactive) | 30.2% (inactive)
Cc1nn(-c2ccc(Cl)cc2)c2sc(C(=O)N3CCN(c4ccccn4)CC3)cc12 | 571 | -3.6% (inactive) | 1.7% (inactive) | 95.6% | 42.5% (inactive) | 108% | -0.612 (inactive) | -2.4e-05 (inactive) | 0.011 (active) | 9.58% (inactive) | -7.18% (inactive)
O=C(COc1ccc(S(=O)(=O)NC2CCCCC2)cc1Cl)NCC1CCCO1 (stereo not drawn) | 310 | -13.4% (inactive) | -14.2% (inactive) | 124% | -111% (inactive) | 95.6% | -0.415 (inactive) | -1.9e-05 (inactive) | 0.00646 (inactive) | 3.07% (inactive) | 9.97% (inactive)
CCOC(=O)c1cnc(SCC)[nH]c1=O | 436 | -11.8% (inactive) | -0.2% (inactive) | 118% | -34.3% (inactive) | 117% | -0.351 (inactive) | -2.9e-05 (inactive) | 0.00558 (inactive) | 6.7% (inactive) | 27% (inactive)
O=C(O)CN1C(=O)CNC1=O | 249 | 8.5% (inactive) | -1.9% (inactive) | 60.7% | -66.2% (inactive) | 119% | -0.519 (inactive) | 9.8e-06 (inactive) | 0.00529 (inactive) | 3.07% (inactive) | 24% (inactive)
Cn1c2c(c(=O)n(C)c1=O)C(CC(=O)Nc1ccccc1)C(=O)N2 (stereo not drawn) | 604 | -3.5% (inactive) | -2.9% (inactive) | 72% | -81.2% (inactive) | 152% | -0.597 (inactive) | -3.5e-05 (inactive) | 0.00726 (inactive) | 10.9% (inactive) | 22.4% (inactive)
Cc1cccc(Cn2c(SCC(=O)Nc3ccccc3)nc3c2c(=O)[nH]c(=O)n3C)c1 | 467 | 5.4% (inactive) | 44.6% (inactive) | 83.4% | 4.7% (inactive) | 89.8% | -0.394 (inactive) | 2.9e-05 (inactive) | 0.0074 (inactive) | 14.6% (inactive) | 13.4% (inactive)
CC(C)n1nc(C(=O)Nc2nc3ccc(S(C)(=O)=O)cc3s2)c2ccccc2c1=O | 452 | -6.8% (inactive) | -5.5% (inactive) | 35.2% | -52.1% (inactive) | 117% | -0.265 (inactive) | -2.5e-05 (inactive) | 0.00538 (inactive) | 18.5% (inactive) | 29.9% (inactive)
O=C1CC(N2CCN(c3cccc(C(F)(F)F)c3)CC2)C(=O)N1c1ccccc1 (stereo not drawn) | 622 | -1.5% (inactive) | -3.8% (inactive) | 117% | 64.7% (active) | 75.3% | -0.473 (inactive) | -1.5e-05 (inactive) | 0.00274 (inactive) | 7.76% (inactive) | 27.1% (inactive)
O=C(CN1CCCN(S(=O)(=O)c2ccc(Br)cc2)CC1)Nc1ccc2c(c1)OCO2 | 587 | -4.1% (inactive) | -15.4% (inactive) | 107% | -24.8% (inactive) | 84.9% | -0.491 (inactive) | -3.2e-05 (inactive) | 0.00566 (inactive) | 10.3% (inactive) | 38.2% (inactive)
Nc1nc(NCc2ccco2)nn1-c1ccccc1 | 335 | -14.2% (inactive) | -22.2% (inactive) | 112% | 5.3% (inactive) | 93.7% | -0.402 (inactive) | -8.1e-05 (inactive) | 0.00567 (inactive) | 7.08% (inactive) | -10.7% (inactive)
CC(C)Cn1c(N)c(C(=O)NCc2cccs2)c2nc3ccccc3nc21 | 250 | -2.4% (inactive) | -3.1% (inactive) | 68.4% | -1.8% (inactive) | 97.2% | -0.474 (inactive) | 7.5e-06 (inactive) | 0.00389 (inactive) | 14.5% (inactive) | -0.686% (inactive)
